# Measured values: the supplement of paper PMC10127200
# Where a name gives a salt, the structure may show the parent alone.
# Tests used:
# Experiment in all cases: Euclidean distance of Cell Painting phenotypic profile (signed KS, 77 features) to DMSO centroid (dimensionless distance); 5 or 10 uM (library dependent); higher = stronger phenotypic change vs DMSO (phenoactivity)
# Conditions in all cases: 48 h
# 786-O = tested on: 786-O
# Summary of the method: (§1)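 Phenoactivity is defined as the Euclidean distance from a compound profile to the median vehicle profile. Each profile comprised 77 Harmony features, scored as signed Kolmogorov-Smirnov statistics versus same-plate vehicle wells, then plate-position corrected, correlation-weighted and replicate-averaged at the top dose. Five cancer lines and one healthy fibroblast line were exposed to library compounds for 48 h at 10 or 5 uM (0.1% DMSO final).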
# A549 = tested on: A549
# Summary of the method: as §1
# DU145 = tested on: DU145
# Summary of the method: as §1
# FB = tested on: FB
# Summary of the method: as §1
# HEPG2 = tested on: HEPG2
# Summary of the method: as §1
# OVCAR4 = tested on: OVCAR4
# Summary of the method: as §1
Structure (SMILES),Euclidean distance (786-O),Euclidean distance (A549),Euclidean distance (DU145),Euclidean distance (FB),Euclidean distance (HEPG2),Euclidean distance (OVCAR4)
CCCC(=O)[O-].[Na+] [Sodium butyrate],1.42,0.966,1.17,1.13,0.665,1.51
O=c1c(O)c(-c2ccc(O)c(O)c2)oc2cc(O)cc(O)c12 [Quercetin Dihydrate],0.703,1.01,0.731,0.799,0.874,0.868
CCc1cc(C(N)=O)ccc1-n1nc(C(C)C)c2c(-n3cnc(-c4cnn(C)c4)c3)ccnc21,3.26,3.06,3.79,3.38,3.38,2.86
Cn1cc(C2=C(c3cn(CCCSC(=N)N)c4ccccc34)C(=O)NC2=O)c2ccccc21 [Ro 31-8220 Mesylate],2.7,3.02,2.58,2.92,3.24,2.82
CN1C(C(=O)Nc2ccccn2)=C(O)c2sccc2S1(=O)=O [Tenoxicam],0.866,1.16,1.02,0.733,2.05,1.22
CCN1CCN(c2cc3c(cc2F)c(=O)c(C(=O)O)cn3C2CC2)CC1 [Enrofloxacin],0.875,1.1,0.711,0.933,0.992,1.67
CCOc1nc2cccc(C(=O)OCc3oc(=O)oc3C)c2n1Cc1ccc(-c2ccccc2-c2noc(=O)[nH]2)cc1 [Azilsartan Medoxomil],0.852,1.33,0.487,0.689,0.927,0.929
CCCCOc1cc(C(=O)NCCN(CC)CC)c2ccccc2n1 [Cinchocaine],0.885,1.28,0.93,1.03,1.47,1.21
COC(=O)Nc1ccc(-c2nc(N3CCOCC3)c3cnn(C4CCN(C(=O)OC)CC4)c3n2)cc1,1.52,2.8,1.17,2.27,1.92,4
CC1(C)CC(Oc2ccc(-c3ccc(-c4cn[nH]c4)cc3O)nn2)CC(C)(C)N1 [Branaplam (LMI070)],2.88,2.86,4.33,3.24,3.03,3.09
CCOC(=O)c1c(N)sc2c1CCN(Cc1ccccc1)C2 [Tinoridine hydrochloride],1.51,0.9,1.2,1.13,0.814,1.31
NCCCS(=O)(=O)O [Homotaurine],1.14,1.27,0.97,0.97,0.248,1.36
Cc1ccc(S(=O)(=O)Cc2nc(-c3ccc(C(=O)NCc4cccnc4)cc3)oc2C)cc1,3.04,2.65,2.6,1.11,1.68,2.14
Brc1c(NC2=NCCN2)ccc2nccnc12 [Brimonidine Tartrate],0.514,0.618,0.478,0.739,0.644,0.833
NC(=O)c1cc[n+](CC2=C(C(=O)O)N3C(=O)[C@@H](NC(=O)[C@@H](c4ccccc4)S(=O)(=O)[O-])[C@H]3SC2)cc1 [Cefsulodin sodium],1.11,0.966,1.58,1.06,0.633,1.15
CC(C)NCC(O)COc1ccc(COCCOC(C)C)cc1 (stereo unspecified) [Bisoprolol fumarate],0.611,0.836,0.523,0.91,0.467,1.36
CC1(C)Cc2c(-c3ccccc3)c(-c3ccc(Cl)cc3)c(CC(=O)O)n2C1 [Licofelone],0.977,1.12,1.32,1.22,0.815,1.41
CN(CCCCCCCCCCN(C)C(=O)Oc1cccc([N+](C)(C)C)c1)C(=O)Oc1cccc([N+](C)(C)C)c1 [Demecarium Bromide],0.786,0.898,0.6,1.07,1.17,1.24
CN1CCN(C2=Nc3cc(Cl)ccc3Nc3ccccc32)CC1 [Clozapine],1.75,1.56,1.21,0.901,1.03,1.34
Cc1[nH]c(=O)c(C#N)cc1-c1ccc2nccn2c1 [Olprinone],1.08,1.07,0.61,1.08,0.547,1.11
O=P(O)(O)OC(Cn1cncn1)(Cn1cncn1)c1ccc(F)cc1F [Fosfluconazole],1.39,0.635,1.39,0.872,0.852,1.23
CCC(=O)c1c(O)cc(O)cc1O [Flopropione],1.34,0.879,1.2,1.39,0.447,1.04
COc1cccc2c1C(=O)c1c(O)c3c(c(O)c1C2=O)C[C@@](O)(C(=O)CO)C[C@@H]3O[C@H]1C[C@H](N)[C@H](O)[C@H](C)O1 [Doxorubicin (Adriamycin)],4.79,5.36,4.79,5.17,4.55,5

Structure (SMILES),Euclidean distance (786-O),Euclidean distance (A549),Euclidean distance (DU145),Euclidean distance (FB),Euclidean distance (HEPG2),Euclidean distance (OVCAR4)
NC(=O)N1CCC(CC(=O)N2CCC([C@H]3c4ncc(Br)cc4CCc4cc(Cl)cc(Br)c43)CC2)CC1 [Lonafarnib],2.24,1.63,1.33,2.36,1.1,1.63
C[C@H]1C[C@H]2[C@@H]3CCC4=CC(=O)C=C[C@]4(C)[C@@]3(F)[C@@H](O)C[C@]2(C)[C@@]1(O)C(=O)CO [Betamethasone],1.28,2.01,2.37,1.68,0.663,2
C/C=C1\[C@H]2C=C(C)C[C@]1(N)c1ccc(=O)[nH]c1C2 [(-)-Huperzine A (HupA)],1.09,0.676,0.79,0.881,0.528,1.07
Cn1cnc2c1c(=O)[nH]c(=O)n2C [Theobromine],0.718,0.658,0.727,0.792,1.77,0.9
CC(=O)[C@H]1CC[C@H]2[C@@H]3CC=C4C[C@@H](O)CC[C@]4(C)[C@H]3CC[C@]12C [Pregnenolone],1.29,1.07,0.872,1.07,0.703,1.03
C=C1C(=O)[C@]23[C@H](O)[C@H]1CC[C@H]2[C@@]12CO[C@]3(O)[C@@H](O)[C@@H]1C(C)(C)CC[C@@H]2O [Oridonin],1.57,1.32,1.1,1.01,1.03,1.33
CCCCC(CC)COC(=O)CC(C(=O)OCC(CC)CCCC)S(=O)(=O)O (stereo unspecified) [Docusate Sodium],0.771,0.602,0.942,1.2,0.96,1.25
O=C(Nc1nc(-c2cc(Cl)cs2)c(N2CCN(C3CCCCC3)CC2)s1)c1cnc(N2CCC(C(=O)O)CC2)c(Cl)c1 [Avatrombopag],1.81,0.802,1.84,0.858,1.41,1.05
CCN1CCN(C(=O)N[C@@H](C(=O)N[C@@H]2C(=O)N3C(C(=O)O)=C(CSc4nnnn4C)CS[C@H]23)c2ccc(O)cc2)C(=O)C1=O [Cefoperazone],1.77,0.776,0.917,1.45,0.854,1.24
C=C[C@](C)(O)CC[C@@H]1[C@@]2(C)CCCC(C)(C)[C@@H]2CC[C@@]1(C)O [Sclareol],0.617,0.762,0.574,0.717,0.546,1.39
O=C(COc1ccc(Cl)cc1)N1CCN(Cc2ccc3c(c2)OCO3)CC1 [Fipexide hydrochloride],1.78,1.13,1.39,1.08,0.573,1.32
CC(=O)OCC(=O)[C@@]12N=C(C)O[C@@H]1C[C@H]1[C@@H]3CCC4=CC(=O)C=C[C@]4(C)[C@H]3[C@@H](O)C[C@@]12C [Deflazacort],1.27,1.84,2.48,2.04,1.58,1.7
COC1CCN(C(=O)c2cc(Cc3n[nH]c(=O)c4ccccc34)ccc2F)CC1,1.09,1.25,1.32,1.5,1.36,1.3
C[C@@H](O)[C@H]1C(=O)N2C(C(=O)O)=C(S[C@@H]3CN[C@H](C(=O)N(C)C)C3)[C@H](C)[C@H]12 [Meropenem],1.75,1.63,0.873,1.2,1.05,1.15
CC(C)NC[C@@H](C(=O)N1CCN(c2ncnc3c2[C@H](C)C[C@H]3O)CC1)c1ccc(Cl)cc1 [Ipatasertib (GDC-0068)],2.48,2.97,2.12,2.49,1.13,2.11
CO/N=C(\C(=O)N[C@@H]1C(=O)N2C(C(=O)[O-])=C(C[n+]3cccc4c3CCC4)CS[C@H]12)c1csc(N)n1 [Cefpirome sulfate],0.835,0.636,0.405,0.989,0.508,0.689
CO[C@H]1/C=C/O[C@@]2(C)Oc3c(C)c(O)c4c(O)c(c5c(nc6cc(C)ccn65)c4c3C2=O)NC(=O)/C(C)=C\C=C\[C@H](C)[C@H](O)[C@@H](C)[C@@H](O)[C@@H](C)[C@H](OC(C)=O)[C@@H]1C [Rifaximin],1.35,0.671,0.886,1,1.9,1.06
CN1C(=O)C(C)(C)Oc2c(-c3cn(C)c(=O)c4[nH]ccc34)cc(S(C)(=O)=O)cc21,4.28,2.7,2.87,3.94,2.29,2.42
CC(C)(O)c1ccccc1CC[C@@H](SCC1(CC(=O)O)CC1)c1cccc(/C=C/c2ccc3ccc(Cl)cc3n2)c1 [Montelukast Sodium],0.941,0.527,0.759,0.512,0.526,0.733
CC(C)OC(=O)OCOP(=O)(CO[C@H](C)Cn1cnc2c(N)ncnc21)OCOC(=O)OC(C)C [Tenofovir Disoproxil Fumarate],3.16,2.92,1.88,3.17,3.46,2.99
C[C@H]1COc2c(N3CCN(C)CC3)c(F)cc3c(=O)c(C(=O)O)cn1c23 [Levofloxacin],1.07,1.12,0.658,0.922,0.532,1.03
C=CC(=O)Nc1ccc2ncnc(Nc3cccc(Br)c3)c2c1,1.72,2.07,1.78,2.78,1.47,2.99
C[N+](C)(C)CCOC(=O)CCC(=O)OCC[N+](C)(C)C [Succinylcholine Chloride Dihydrate],1.36,2.04,1.93,1.82,1.34,1.91
